# Sampled rows, rich in hits. Any-hit rate of the full collection: about 21%.
# TDP1 cell noCPT: qHTS for Inhibitors of human tyrosyl-DNA phosphodiesterase 1 (TDP1): qHTS in cells in absence of CPT. DT40 Tdp1-/- hTDP1 cells, no CPT, ATP luminescence, 48 h. Potency, µM (doses to about 46.2 µM), for the others: at the highest dose activity change, negative = growth inhibition, most hits filed as inhibitors. AID 686978, 2013. hit rate 15% among 420,000; further: potency means the concentration at half of the fitted maximal effect; on the % scale 0 is the no-effect control and ±100 the full control effect; nearly all actives have a fitted effect of over 55% in size
#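 Cells were dispensed at 400 per well, compounds added by pin tool, plates incubated ≥48 hr at 37 °C, then CellTiter-Glo added for 30 min at room temperature before luminescence reading. Line: DT40 Tdp1-/- complemented with hTDP1; camptothecin omitted.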
# DRD3 agonist: qHTS of D3 Dopamine Receptor Agonist: qHTS | hit rate 0.58% among 410,000 | max activation, % | AID 652048, 2013 | D3R DiscoveRx beta-arrestin cells, luminescence, 90 min; in the data active means max activation above about 30%; further: 0% is about no effect
# Target sequence (P35462 whole entry, looked up): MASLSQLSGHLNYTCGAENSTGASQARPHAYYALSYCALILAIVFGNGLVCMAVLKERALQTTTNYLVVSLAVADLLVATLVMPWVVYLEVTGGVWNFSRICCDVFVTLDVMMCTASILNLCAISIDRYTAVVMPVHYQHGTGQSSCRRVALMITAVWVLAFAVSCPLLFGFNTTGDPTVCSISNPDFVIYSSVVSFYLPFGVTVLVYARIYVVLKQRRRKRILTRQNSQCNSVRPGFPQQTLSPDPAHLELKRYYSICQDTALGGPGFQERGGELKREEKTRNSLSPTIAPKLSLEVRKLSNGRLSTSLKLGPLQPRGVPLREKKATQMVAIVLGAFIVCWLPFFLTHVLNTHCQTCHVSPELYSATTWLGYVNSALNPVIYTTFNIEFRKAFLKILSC
#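 Cells at 1500/well, incubated overnight, then treated with pinned compounds (dopamine as control) for 90 min at 37 degrees C. DiscoveRx reagent added for 30 - 60 minutes at room temperature; luminescence read.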
# TDP1 cell CPT: qHTS for Inhibitors of human tyrosyl-DNA phosphodiesterase 1 (TDP1): qHTS in cells in presence of CPT; Potency, µM (series often up to 46.2 µM), inactives show top-dose activity change, negative = growth inhibition, usual class: inhibitors; hit rate 12% among 420,000; AID 686979, 2013; chicken DT40 Tdp1-/-;hTDP1 cells + 20 nM CPT, ATP luminescence, 48 h; further: potency means the concentration at half of the fitted maximal effect; on the % scale 0 is the no-effect control and ±100 the full control effect; nearly all actives have a fitted effect of over 55% in size
#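 Cell growth measured by CellTiter-Glo luminescence after a minimum 48 h, 37 C compound exposure with 20 nM CPT in Tdp1-knockout DT40 cells stably expressing hTDP1, seeded 400/well; qHTS titration format.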
# IL-1B inflam inh: qHTS for Inhibitors of Inflammasome Signaling: IL-1-beta AlphaLISA Primary Screen | THP-1 LPS/ATP IL-1B secretion, AlphaLISA, 16 h; active compounds read low | activity change, % at 57.5 µM | hit rate 4.7% among 360,000 | AID 743279, 2014; in the data active means activity change below about -50%; inconclusive means mostly about -30% to -49%; further: on the % scale 0 is the no-effect control and ±100 the full control effect
#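 Secreted IL-1B measured by AlphaLISA bead assay after 16 h compound exposure of THP-1 cells; compounds (final up to 57.5 uM) added 1 h before LPS (250 ng/mL) and ATP (1.25 mM) stimulation; lower signal means less secretion.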
# D3 antag: qHTS of D3 Dopamine Receptor Antagonist: qHTS | D(3) dopamine receptor (Homo sapiens), P35462 | max response, negative = inhibition, % | D3R cells, DiscoveRx beta-arrestin luminescence, antagonist mode; active compounds read low | AID 652054, 2013 | hit rate 2.5% among 360,000; in the data active means max response below about -50%; inconclusive means no clear call, values can overlap the other calls; further: on the % scale 0 is the no-effect control and ±100 the full control effect
#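 Cells plated overnight at 1500 cells/well, then exposed to library compounds with dopamine controls for 90 minutes at 37 degrees C. DiscoveRx reagent added for 30–60 minutes at room temperature; luminescence read, quantitative HTS format.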
# ClpP mod: qHTS Assay for Activators of ClpP; ATP-dependent Clp protease proteolytic subunit (Bacillus subtilis (strain 168)), P80244; hit rate 1.9% among 340,000; purified B. subtilis ClpP, FRET peptide cleavage, 20 min; Potency, µM (highest dose often 57.5 µM), inactives show at the highest dose activity change, negative = active; active means well fitted falling curve with a large enough effect; inconclusive means small, poorly fitted or top-dose-only effect; inactive means no such curve, though single readings can be large or run the other way; further: potency means the concentration at half of the fitted maximal effect; the source files actives as falling curves though it sought activators and does not explain the sign; nearly all actives have a fitted effect of over 65% in size
#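 FRET quenching reversal measured ClpP activation: 10 microg/mL B. subtilis ClpP at pH 8 with the FRET-FV decapeptide, read at 430 nm after 320 nm excitation. The 20-min minus 0-min signal was scaled between DMSO/no-enzyme wells and ADEP (5.8 microM final).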
# The depositor's hits bear a star; ? = inconclusive; . = not tested or not shown. Unless noted, the call rests on the fitted dose curve; in most records, active means well fitted inhibition curve with a large enough effect; inconclusive means small, poorly fitted or top-dose-only effect; inactive means flat fitted curve, though single readings scatter.
SMILES,TDP1 cell noCPT,DRD3 agonist,TDP1 cell CPT,IL-1B inflam inh,D3 antag,ClpP mod
Cc1ccccc1/C(N)=N/OC(=O)N1c2ccccc2Sc2ccccc21,13µM*,-8,11µM*,-7,?,0%
Cc1ccc(C23CC4CC(CC(C(=O)NC(C)C(=O)O)(C4)C2)C3)cc1 (stereo not drawn),-19%,-34,-1%,6,-25,0%
N/C(=N\O)c1ccccc1N1CCCCC1,-17%,-5,-25%,3,-12,.
CC(C(=O)Nc1ccc(N2CCOCC2)cc1)N1C(=O)c2ccccc2C1=O (stereo not drawn),-2%,1,-12%,24,3,0%
COc1cc(C(=O)C(=O)c2ccc(OC)c(OC)c2)ccc1O,-1%,-10,18%,6,6,.
Cc1cc(C(=O)NCCN2CCN(c3cccc(Cl)c3)CC2)n(-c2ccccc2)n1,4.1µM*,-3,5.8µM*,15,?,0%
CCOC(=O)c1c(NC(=S)Nc2ccc(OCC)cc2)sc2c1CCN(C)C2,-18%,-9,-28%,-6,2,0%
CSc1ccc(CN2CCC(C)(Oc3cccc(Cl)c3)C2)cc1 (stereo not drawn),?,-12,?,8,?,0%
COc1ccc(C(=O)N(CCc2ccccc2)Cc2ccccc2)cc1S(=O)(=O)N1CCOCC1,16µM*,-1,23µM*,-12,10,0%
COc1cc(/C=N/N2CCN(Cc3ccc(C)cc3)CC2)cc(OC)c1O,-38%,-23,?,5,-79*,-4%
O=C(NCCNC(=O)c1cccnc1)c1ccc(Br)cc1,0%,-7,-14%,48,14,1%
O=C(NC(=S)Nc1ccc(S(=O)(=O)N2CCCC2)cc1)C1CCC1,16µM*,1,?,14,1,1%
Cn1c(=O)n(Cc2ccccc2Cl)c(=O)c2c1nc1n2CCN1c1ccccc1,-28%,3,-7%,.,.,-9%
[O-]/C(=C(\C(=S)Nc1cccc2ccccc12)[n+]1cccc(CO)c1)c1ccc(Cl)s1,-23%,1,-23%,0,8,-14%
CCN(/N=C/c1ccc(Cl)cc1)c1cc(=O)n(C)c(=O)[nH]1,-15%,-12,-28%,2,31,-6%
CCOC(=O)c1c(C)[nH]c(C)c1S(=O)(=O)NCc1cc(C)ccc1C,16%,-5,-16%,-21,-7,-1%
Cc1cccc(C(=O)NNC(=O)c2cc3cc4ccccc4nc3s2)c1,?,2,?,-6,-17,22µM*
COc1ccc(-c2noc(CNS(=O)(=O)c3ccc(NC(C)=O)cc3)n2)cc1OC,2%,2,0%,?,-15,0%
N#Cc1cc([N+](=O)[O-])ccc1Oc1cccc(/C=N/NC(=O)c2cccc(Cl)c2)c1,21µM*,-9,?,?,-7,1%
CCOC(=O)c1ccc(S(=O)(=O)N2CCN(C(=O)c3cc(=O)c4ccccc4o3)CC2)cc1,-6%,9,0%,-116*,4,.
Cc1ccc(-c2cc(C(F)F)nc(N3CCC(C)CC3)n2)cc1,-28%,3,-9%,29,?,25µM*
CC1(Oc2cnc(Cl)c3ccccc23)CCN(Cc2ccc(-c3ccccn3)cc2)C1 (stereo not drawn),?,-2,?,0,0,?
CNCCNC[C@H](Cc1cccc2ccccc12)NCCc1ccccc1,?,-62,?,?,?,0%

# Screens (PubChem BioAssay)
